Rows were chosen to be rich in hits. Some 19% of all compounds tested hit in one or more screens of this group.
SARS PLP yeast: blocks SARS-CoV papain-like protease in a yeast assay; AID 485353; 330,000 tested, 0.19% active; Potency, µM (series often up to 32.9 µM), without a hit: at the top dose activity, positive = growth rescue, hits mostly activators; S. cerevisiae expressing SARS-CoV PLpro, growth rescue; calls by dose curve; note: potency is the fitted concentration of half-maximal effect; 0% is about no effect; nearly all actives have a fitted effect of over 55% in size
Shiga toxin inh: blocks Shiga toxin action in Vero cells. inhibition, % at 38.7 µM. Vero cells, Shiga toxin protein synthesis inhibition reporter. 290,000 tested, 9.2% active; in the data active = inhibition mostly above about 28%, no sharp cut-off; inactive = mostly below about 43%; note: 0% is about no effect
AMA1-RON2 inh: AMA1-RON2 (P. falciparum) interaction inhibition. AlphaScreen AMA1-biotinylated RON2 peptide binding. Potency, µM (doses to about 58.2 µM), without a hit: at the highest dose activity change, negative = inhibition, hits mostly inhibitors. 360,000 tested, 0.2% active. AID 720542;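 note: potency is the fitted concentration of half-maximal effect; 0% = vehicle wells and -100% = peptide control; nearly all actives have a fitted effect of over 45% in size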
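AMA1 (3D7) with his tag at 25 nM final met compounds first, then biotinylated RON2 peptide at 25 nM; detection used donor plus acceptor beads, 10 µg/mL apiece, read by AlphaScreen after 30 min at room temperature.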
Pf growth 48h: inhibits P. falciparum growth in the first generation, 48 h; P. falciparum luciferase growth in erythrocytes, 48 h; 310,000 tested, 5.9% active; Potency, µM (doses to about 28.7 µM), for inactives: top-dose activity change, negative = inhibition, usual class: inhibitors; note: potency is the fitted concentration of half-maximal effect; % is set by controls: 0 for no effect and ±100 for the full control effect
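Growth was read as firefly luciferase luminescence after a 48 h, 37 C, 5% CO2 exposure of compounds to reporter-bearing P. falciparum cultures (0.1% parasitemia, 2% hematocrit final) in Albumax-supplemented RPMI 1640.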
Pf growth 96h: P. falciparum growth inhibition at 96 hours; P. falciparum luciferase reporter growth, 96 h; Potency, µM (top dose mostly 28.7 µM), for inactives: at the highest dose activity change, negative = inhibition, usual class: inhibitors; 320,000 tested, 6.9% active; AID 504834; note: potency is the fitted concentration of half-maximal effect; % is set by controls: 0 for no effect and ±100 for the full control effect
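Compounds incubated with erythrocytes infected by luciferase-expressing P. falciparum (2% hematocrit, 0.05% parasitemia final) for 96 hours, 37 C in 5% CO2. Growth inhibition scored as decreased luciferase luminescence.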
Cycloheximide cs: counter-screen for Shiga toxin inhibitors: cycloheximide protein synthesis inhibition; AID 2314; 300,000 tested, 12% active; max response, %; cell reporter, cycloheximide protein synthesis inhibition counterscreen; in the data active = max response mostly above about 13%, no sharp cut-off; inactive = mostly below about 14%; note: read at 38.3 µM for the half of the compounds with a filed dose; 0% is about no effect
Starred values were filed as active, the others as inactive; i = inactive; u = inconclusive; x = no result given; [ ] = another dose, or the depositor's remark. Unless noted, calls come from the whole dose curve; as a rule, active = well fitted curve in the direction sought with a large enough effect; inconclusive = small, poorly fitted or top-dose-only effect, or another doubt; inactive = no such curve, though single readings can be large; an effect the other way counts as inactive or inconclusive.

SMILES	SARS PLP yeast	Shiga toxin inh	AMA1-RON2 inh	Pf growth 48h	Pf growth 96h	Cycloheximide cs
O=C(N/N=C/c1c(O)n(Cc2ccc(F)cc2)c(=O)[nH]c1=O)c1ccccc1	0.1%	89.2*	47.2%	25.0%	u	29.5*
COc1ccc(N(CC(=O)N2CCN(c3ccc(Cl)cc3)CC2)S(=O)(=O)c2c(C)noc2C)cc1	1.7%	13.8	-12.3%	u	u	-1.5
Cc1cccc(N2CCN(S(=O)(=O)c3cccc4nonc34)CC2)c1C	-26.6%	-12.6	u	-12.9%	2.94µM*	-5.1
COc1ccc(-c2cc([N+](=O)[O-])ccc2OCC(=O)N(C)CC(=O)Nc2ccc(C)cc2)cc1	5.3%	x	-14.0%	6.57µM*	9.28µM*	x
COc1cccc(/C=C(\C#N)c2nc3ccc(C)cc3[nH]2)c1OCC(=O)O	3.8%	40.2*	-0.4%	4.1%	-1.7%	26.6*
CC(=O)C1=C(O)C=C(c2ccco2)CC1c1ccco1 (stereo not drawn)	-6.0%	-4.9	-18.5%	8.2%	x	-2.1
O=C(O)CCSc1nc2ccccc2n1Cc1ccccc1	2.5%	9.8	-6.1%	-8.9%	2.94µM*	0.5
Cc1ccccc1-c1nc2sc3c(c2c(=O)o1)CCC3	-2.7%	3.1	6.8%	7.5%	-4.4%	-1.8
C/C(=N\NC(=O)c1cc2ccccc2cc1O)c1ccc2c(c1)OCO2	-6.4%	56.7	29.2%	6.57µM*	5.22µM*	17.7
COCCCNC(=O)CCCOc1ccccc1	5.5%	25.9	9.7%	x	184.4%	31.3*
COc1ccc(OC)c(Cc2nnc(CCC(=O)NCc3ccsc3)o2)c1	2.2%	37.2*	10.6%	-15.9%	1.1%	17.2*
O=C(/C=C/[C@H]1O[C@@H](n2cnc3c(NC(=O)c4ccccc4)ncnc32)[C@H](O)[C@@H]1O)N[C@@H](CO)Cc1c[nH]c2ccccc12	x	x	4.2%	x	x	x
CCN(CC)CCn1c(=S)[nH]c2cc3c(cc2c1=O)OCO3	-14.4%	-21.9	-2.5%	42.6%	10.4µM*	-3.4
Cc1ccccc1C(=O)Nc1ccc(N(C)C)c2ccccc12	-2.3%	x	0.0%	u	-16.5%	3.0
C=CCc1cccc(CNc2cnc3ccccc3c2)c1O	-10.2%	20.5*	0.0%	u	-3.2%	17.2*
COC(=O)c1ccc(CC(=O)c2nc3ccccc3s2)cc1	1.8%	19.7	34.9%	-7.6%	u	20.3*
COc1cccc(-n2c(C)nn(CCOc3ccccc3)c2=O)c1	19.0%	60.7	-3.0%	14.7%	26.5%	12.8
COc1ccccc1Cc1c(-c2cccc(Cl)c2)nc2ccc(C)cn12	x	x	-10.7%	x	x	x
O=S1(=O)CC(N2CCCCC2)C1CN1CCCCC1 (stereo not drawn)	x	x	13.5%	x	x	x
COc1ccccc1C(C)NCC(=O)Nc1c(F)cccc1F (stereo not drawn)	1.2%	33.8	3.0%	-10.5%	-11.2%	8.3
Cc1c(NS(C)(=O)=O)cccc1-c1nc2cccnc2s1	0.1%	153.6*	3.2%	48.7%	42.4%	31.8*
CC(C)C(c1nnnn1Cc1ccc(F)cc1)N1CCN(C2CCCCC2)CC1 (stereo not drawn)	-2.5%	-8.3	-3.8%	u	-15.9%[5.75 µM]	-1.8
Cc1ccc(S(=O)(=O)Nc2ccc(-c3cn4ccc(C)cc4n3)cc2)cc1	-0.5%	19.5	4.7%	1.65µM*	-19.1%	7.9
O=C(CCCSc1nc2ccccc2[nH]1)N1CCN(c2ccc([N+](=O)[O-])cc2)CC1	2.0%	-6.2	1.1%	u	x	-2.4
Cc1cc(/C=N/NC(=O)c2cccc([N+](=O)[O-])c2)c(C)n1-c1ccccc1	15.6%	24.5	58.7%	26.6%	-0.5%	34.4*
SMILES	SARS PLP yeast	Shiga toxin inh	AMA1-RON2 inh	Pf growth 48h	Pf growth 96h	Cycloheximide cs
CCN1CCN(Cc2nc3cc(NC(=O)COc4ccc([N+](=O)[O-])cc4)ccc3n2C)CC1	-4.8%	12.5	13.1%	u	u	-3.4
CCCCCOc1ccc(/C(C)=N/NC2=NCCN2)cc1	-1.9%	0.9	-0.8%	7.38µM*	11.7µM*	-2.6
COc1ccccc1C(=O)O/N=C1/CCCc2c1ccc(OC)c2[N+](=O)[O-]	-3.1%	-16.7	0.5%	2.4%	45.9%	-2.5
O=C(O)CSc1nnc(-c2ccc(Cl)cc2Cl)n1-c1ccccc1	2.6%	-7.7	-1.5%	15.1%	160.2%	-2.0
O=C(COc1cccc2cccnc12)N/N=C1\SCC(=O)N1Cc1ccccc1	0.0%	-3.1	-2.9%	x	-27.2%	-3.1
O=C(O)CNC(=O)CC1S/C(=N/N=C2\CSC(=O)N2)NC1=O (stereo not drawn)	4.9%	-8.8	39.8µM*	-15.0%	4.1%	-3.7
Nc1ccc2nc(N)sc2c1	x	x	-6.5%	x	x	x
O=C(c1ccccc1)N1N=C(c2ccccc2)CC1(O)C(F)(F)F (stereo not drawn)	-1.6%	-6.2	10.3%	0.8%	u	-1.7
Cc1ccc(NC(=O)c2noc3c2CCCCC3)cc1	0.8%	82.9*	-2.3%	12.9%	28.4%	67.0*
CC(C)(C)c1ccc(C(=O)NCCc2ccccc2)cc1	-0.5%	52.7*	0.0%	154.2%	i	45.7*
O=C(CNC(=O)OCc1ccccc1)NCC(=O)Oc1ccc([N+](=O)[O-])cc1	x	x	15.6%	x	x	x
COc1cc(C(C(=O)NC2CCCCC2)N(C(=O)Cc2c[nH]c3ccccc23)c2ccccc2C)cc(OC)c1OC (stereo not drawn)	-1.7%	-10.3	-8.3%[11.6 µM]	13.1µM*	u	-2.0
O=C(Nc1cccc(Cl)c1)N1CCSc2cc(Cl)ccc21	-16.0%	-6.4	-11.7%	u	13.1µM*	16.4
CC(=O)N/N=C(\C)c1cccc(C(F)(F)F)c1	0.1%	-10.8	25.6%	u	1.9%	15.2
CCC1(C)Cc2ccccc2-c2nc(NCCCO)n(-c3ccccc3)c(=O)c21 (stereo not drawn)	5.1%	-9.3	5.0%	x	10.4µM*	-0.8
Cc1ccc(-n2nc3c(=O)n(C(C)C(=O)NCc4ccc(Cl)cc4)nc(C)c3c2C)cc1 (stereo not drawn)	-1.1%	-7.4	-11.0%	u	1.65µM*	15.2
O=C(CCl)Oc1ccc2occ(C(=O)c3cccs3)c2c1	-22.1%	50.1	9.2%	x	120.9%	39.3*
OC1(CNCc2cn[nH]c2-c2cc3ccccc3o2)CCCCC1	0.5%	-4.8	15.4%	15.2%	34.4%	-5.9
Cc1cc(C)nc(N/N=C/c2ccc(N3CCOCC3)cc2)n1	-0.1%	1.8	58.4%	1.0%	24.4%	-4.3
Fc1cccc(CSc2nc3ncc(Cl)cc3[nH]2)c1	-1.9%	30.3	27.3%	u	u	19.9*
COc1ccc(CNC(=O)CSc2nn3c(=O)c(C(C)(C)C)nnc3s2)cc1OC	2.2%	-6.6	48.0%	u	u	-1.0
N#CCSc1nccc(/C=C/c2ccccc2)n1	-1.6%	39.6*	9.0%	20.0%	u	42.0*
O=C(CNc1ccc(F)cc1)N/N=C1\CCc2ccccc21	-2.6%	50.6	32.1%	u	-23.5%	12.7
Cc1cccc(C(=O)NC2CCN(CC(=O)Nc3ccccc3Cl)CC2)c1	0.9%	-7.2	4.9%	0.6%	109.2%	-1.3

High-throughput results as filed in PubChem BioAssay.
